# From ChEMBL document CHEMBL3988442, “University of Dundee, Small-Polar-MMV Screening Library” (2021)
# Among all 48,000 compounds or so, about 13,000 (27%) showed an effect of 50% or more. The list shows a part of the results.
# System: Wolbachia pipientis
# Experiment: Anti-Wolbachia Cell-Based Screen
# Format: functional
# Design: scale not given: in the data most compounds retested in dose-response had high values
# Details: 5 µM
row,SMILES,Percent Effect [%]
1,CNC(=O)C(C)NC(=O)c1cc(COc2ccc(OC)cc2Cl)[nH]n1 (stereo unspecified),-6.822
2,O=C(NCCc1ccn(-c2ccccc2)n1)N1CCSCC1,87.95
3,CC(C)c1nccn1C1CCCN(C(=O)c2ccc(=O)n(C)n2)C1 (stereo unspecified),4.106
4,Cc1cccc2c(CCNS(=O)(=O)C3CCOC3)c[nH]c12 (stereo unspecified),14.98
5,O=C(O)C(F)(F)F.O=C(O)C(F)(F)F.O=C(O)C(F)(F)F.c1coc(CN2C[C@@H]3OCCN(CCN4CCCC4)[C@@H]3C2)c1,-5.292
6,COc1ccnc(N2CCC(=O)N(CC3CC3)C(C(C)C)C2)n1 (stereo unspecified),-66.14
7,O=C(NC[C@H]1OC[C@@H](NC2CCC(F)(F)CC2)[C@@H]1O)C1CC1,-11.71
8,Cc1cc(C)c2cc(CNCCCN3CCOCC3)c(=O)[nH]c2c1,97.61
9,CN(CCO)C[C@@H]1CN(C(=O)c2c(F)cccc2Cl)C[C@@H]1CO,-7.74
10,Cn1cc(-c2c(C#N)c(N)nc3c2CCc2[nH]ccc2-3)cc1C#N,-2.103
11,Cc1nc(C)c(C(=O)Nc2cnn(CC(=O)NC3CCCC3)c2)s1,111.4
12,O=C1NCCN(CC2CC2)C12CCN(Cc1ccc3c(c1)OCO3)CC2,-10.73
13,CCC[C@H]1CN(CCS(C)(=O)=O)C[C@@H]1NC(=O)c1ccccc1F,-18.99
14,Cc1nc(CN2CCCN(C(=O)c3c(C)oc(C)c3C)CC2)cs1,108.1
15,O=C(O)C(F)(F)F.O=C([C@@H]1C[C@@H]2CCN(C3CCOCC3)C[C@H]2O1)N1CCOCC1,89.37
16,Cc1cc(=O)[nH]c(SCC(=O)N(C)CC2Cc3ccccc3CN2C)n1 (stereo unspecified),-1.755
17,CSCC(=O)N1CCCC(n2ccnc2C(C)C)C1 (stereo unspecified),-4.829
18,COc1ccc(CNC(=O)C2=NN(c3ccc(C)cc3)C(=O)CN2)cc1,-36.41
19,CCn1ccnc1CN1CCN(C(C)C(=O)N2CCC(C)CC2)CC1 (stereo unspecified),15.17
20,COCCN1C(=O)[C@]2(CC[C@@H]3CN(C(=O)NC4CCCC4)C[C@@H]32)N=C1C,-7.65
21,CC(C)C(=O)N1CCC2(CC1)[C@@H]1CN(C(=O)N(C)C)C[C@@H]1C(=O)N2C,11.68
22,CC(C)CC(C#N)NC(=O)CCNC(=O)C(C)(C)C (stereo unspecified),9.809
23,CS(=O)(=O)N1CCc2ncc(CNC(=O)C3CCC3)n2CC1,95.01
24,COc1cc(OC)cc(C(=O)NCc2nn(C)c3c2COCC3)c1,121.8

row,SMILES,Percent Effect [%]
1,O=C(O)C(F)(F)F.O=C(c1cscn1)N1CCO[C@H]2[C@@H](Oc3ccccn3)CC[C@@H]21,-13.1
2,COc1ccc(CN(C)[C@@H]2CN(C(=O)c3cccnc3)C[C@H]2O)cc1,87.24
3,O=S(=O)(NCCSc1nncn1C1CC1)c1ccccc1,13.46
4,Cc1nc(-c2ccsc2)ccc1C(=O)NCCN1CCOCC1,-7.078
5,Cc1nc(C(C)C)sc1C(=O)N1CCC(N2CCSCC2)CC1,96.22
6,CC(C)[C@H]1CN(S(=O)(=O)c2cccnc2)C[C@@H]1N,-3.763
7,CC(C)(C)CCNC(=O)c1ccc(Cl)c(NS(C)(=O)=O)c1,-2.179
8,O=C1CCN(Cc2cnc3c(-c4ccccc4)cnn3c2)CCN1,2.207
9,O=C(O)c1ccccc1CN1CCCC(Cc2ccn[nH]2)C1 (stereo unspecified),106.4
10,CNc1nc2c(c(C(=O)N3CCCC3)n1)CN(Cc1nccn1C)CC2,14.28
11,CC1COCCN1Cc1nc(-c2ccc(F)cc2)no1 (stereo unspecified),110.9
12,Cc1ccc(C(=O)N2CCC[C@@H]2Cn2nnc3c(O)nc(C)nc32)cc1,116
13,O=C(CCC(=O)N1CCCC1c1cccs1)N1CCc2sccc2C1 (stereo unspecified),12.25
14,Cc1ccc(C(=O)N2C[C@@H]3[C@@H](C2)OCC(=O)N3Cc2cccnc2)o1.O=C(O)C(F)(F)F,-3.343
15,CC1(C)CN=C(N2CCN(CC3CCCO3)CC2)S1 (stereo unspecified),67.12
16,NC(=O)NCC(=O)N1C[C@H]2CC[C@@H]1CN(C1Cc3ccccc3C1)C2,-1.297
17,CCOC[C@@]12CCC[C@@H]1CN(C(=O)COc1ccccc1OC)C2,101.3
18,CCc1nsc(N2CCN(CC(=O)NCc3cccnc3)CC2)n1,5.46
19,CC(C)CNC(=O)[C@H]1C[C@@H]2CN(C(=O)NCC3CCCCC3)C[C@H]1O2,-20.2
20,CC(C)N1CCC(Cc2cc(-c3cc(F)ccc3C(=O)O)ncn2)C1 (stereo unspecified),139.5
21,COCCN(Cc1ccccn1)C(=O)CC1OCCc2ccccc21 (stereo unspecified),-5.998
22,COc1nccnc1N1CCC2(CCCN(C(C)C)C2=O)C1 (stereo unspecified),-3.964
23,Cc1ccoc1C(=O)N1CC(C(=O)NCC2CC2)C2(CCOCC2)C1 (stereo unspecified),-3.998
24,CC(C)(C)OC(=O)N1CCC(C(=O)NC2CCS(=O)(=O)C2)CC1 (stereo unspecified),6.733

row,SMILES,Percent Effect [%]
1,CSCC(=O)NC(Cc1ccc(C)cc1)c1ccccn1 (stereo unspecified),-0.4247
2,C[C@H]1C[C@H]2CN(C(=O)C3=CCCCC3)CC[C@H]2O1,-8.819
3,Cc1csc(C(Cc2ccsc2)NC(=O)CN(C)Cc2ccccn2)n1.Cl (stereo unspecified),143
4,Cn1nccc1-c1ncc2c(c1C(=O)O)CCN(Cc1cccnc1)C2.O=C(O)C(F)(F)F.O=C(O)C(F)(F)F,-4.341
5,CC(=O)N1Cc2nccn2CC(CNC(=O)c2cccnc2)C1.O=C(O)C(F)(F)F (stereo unspecified),-4.633
6,CCn1cc(CN2CCCN(C(=O)c3ccccc3C)CC2)cn1,154.9
7,O=C(COC1CCCC1)NC(C(=O)Nc1cc[nH]n1)c1ccccc1 (stereo unspecified),-15.76
8,CC(C)C1CCN(C(=O)NCC(=O)N(C)CC(F)(F)F)CC1,101.1
9,COCCC1COC2(CCN(C(C)=O)CC2)C1 (stereo unspecified),-6.336
10,COCCC(=O)N1CCOCC(Cc2ccc3c(ccn3C)c2)C1 (stereo unspecified),165.7
11,COCC(=O)NC[C@]12COC[C@H]1CN(Cc1ccc3c(c1)OCO3)C2.O=C(O)C(F)(F)F,110
12,CN(C)C(=O)CNC(=O)c1nc2c(s1)CCCN2Cc1ccccc1,-13.23
13,C=C(C)CN1CCC(NC(=O)NCCc2ccc(N(C)C)cc2)CC1,-10.94
14,Cc1ccc2c(c1)c(CNC(=O)C1CC(=O)N(C3CC3)C1)nn2C (stereo unspecified),1.98
15,CN1CC2(CCN(C(=O)c3ccc4nccnc4c3)CC2)CC1=O,-6.042
16,Cc1ccc(CN2CCc3c(CN(C)C)n[nH]c3C2)s1.O=C(O)C(F)(F)F.O=C(O)C(F)(F)F,-7.014
17,O=C(c1cnccn1)N1CCC(Oc2ncccc2Cl)CC1,33.47
18,CCOCCC(=O)N(C)c1ccc(F)c(Cl)c1,-4.782
19,Cc1noc([C@]23COC[C@H]2CN(C(=O)N2CCCC2)C3)n1,106.7
20,CN(CC(F)(F)F)C(=O)CNC(=O)N1CCC(N2CCCC2)C1 (stereo unspecified),94.48
21,CCc1nccn1CC(=O)N1C[C@H]2CC[C@@H]1CN(c1ncccn1)C2,11.21
22,c1ccc(COCCN2CCc3[nH]cnc3C2c2ccoc2)cc1 (stereo unspecified),3.153
23,Cc1cnn(C2CCCN(C(=O)c3cc(C4CC4)on3)C2)c1 (stereo unspecified),8.361
24,CCCc1nnc(NCCc2noc(C3CCCC3)n2)o1,110.1

row,SMILES,Percent Effect [%]
1,CCCN(C)c1ncc2c(n1)N(C)CCN(CC1CC1)C2=O,98.31
2,O=C(O)C(c1ccc(Cl)c(F)c1)N1CCN(Cc2ccccn2)CC1 (stereo unspecified),0.4357
3,CN(C)C(C(=O)N1CCSCC1)c1ccccc1F (stereo unspecified),0.1762
4,CCCC(O)CN1CC(C)(C)CN(C(=O)c2ccc(SC)cc2)CC1=O (stereo unspecified),118.8
5,CN1CC2(CCN(Cc3cc(Cl)ccc3OCC(=O)O)CC2)OC1=O,-19.61
6,CC(C)C(O)C1(CNC(=O)Nc2ccc(CN3CCOC3=O)cc2)CC1 (stereo unspecified),-15.4
7,N#Cc1cccc(OCC(=O)N(Cc2ccsc2)C2CC2)c1,-11.35
8,CCCN(C)C(=O)c1ccc2c(c1)[nH]c(=O)n2CCOCC,-27.89
9,Cc1nn(C)cc1Cn1cc(Cl)c(N)n1,-32.62
10,O=C1NCCO[C@H]2CN(C(=O)Cc3csc4ccccc34)CC[C@@H]12,14.47
11,CN(CCCc1cnn(C)c1)Cc1cc2n(n1)CCCN(C)C2,94.13
12,Cc1ccc(CNCc2cc(Br)c3c(c2)OCO3)cc1,-32.56
13,CCCc1cc(C(=O)N2CCC3(CCCN(CCO)C3=O)C2)cs1 (stereo unspecified),-0.6433
14,COCCN1CC2(CCC1=O)CCN(Cc1nnc(C)o1)CC2,2.828
15,c1cnnc(N2CCCC(NCc3nc(-c4cccs4)no3)C2)c1 (stereo unspecified),-0.05894
16,Cc1nc(N2CCN(C(=O)c3cccnc3)CC2)cc(-n2cccc2)n1,13.16
17,Cc1c[nH]nc1C1CCN(c2cnccn2)C1 (stereo unspecified),87.37
18,Cc1c[nH]c(C2CCCN2C(=O)CCc2c(C)n[nH]c2C)n1 (stereo unspecified),109.7
19,Cc1cnc(N2CC[C@H]3[C@@H]2CCC(=O)N3c2cccnc2)nc1.O=C(O)C(F)(F)F.O=C(O)C(F)(F)F,-6.762
20,COc1cccc(OC)c1C(=O)N1C[C@@H](CN(C)C)[C@@H](CO)C1,-5.352
21,CS(=O)(=O)CCc1ncnn1-c1ccc(F)c(Cl)c1,-1.677
22,CC(=O)Nc1cccc(CNC(=O)N(C)Cc2ccccc2)c1,-8.333
23,CC[C@@]1(O)CCN(C(=O)c2ccc(-c3ccco3)cc2)C[C@H]1O,-5.125
24,CN(CC(=O)NC1CC1)S(=O)(=O)c1ccc(F)cc1Cl,-5.607
